Experimental data from PubChem BioAssay (NCI).
The panel holds about 83,000 compounds, 20% with a hit somewhere; the sample as a whole holds those more often.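 Compound tested at a single concentration for 48 hours in 96-well plates; a percent growth value below 10 was scored as active.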 Calls of active or inactive are those of the source.

What follows are compounds tested on HL-60(TB) leukemia (assay: NCI-60 one-dose screen, 48 h (100 = growth as untreated, 0 = no growth, -100 = all killed)). Conditions: 10 µM unless noted.

**Q.** How did the growth turn out when `CC(C)(C)OC(=O)N1C/C(=C\c2cccs2)C(=O)/C(=C/c2cccs2)C1` was run?
**A.** 96.7% (inactive)

**Q.** For `CCCC(=O)Nc1ccc2c(c1)CN1C(=O)c3ccccc3C1=N2`, which growth is on record?
**A.** 81.9% (inactive)

**Q.** `CC1(C)NCCC[C@]2(C)[C@H]3CC(=O)[C@H]4[C@@H]5C[C@](C)(CO)CC[C@]5(C)CC[C@@]4(C)[C@]3(C)CC[C@@H]12` was tested. Which growth did it give?
**A.** 102% (inactive)

**Q.** Which growth does the source give for `O=C(/C=C1\C(=O)N(Cc2ccccc2)c2ccccc21)c1ccc(OCCN2CCCCC2)cc1` here?
**A.** 7.79% (active)

**Q.** With `COc1cccc(-c2nn(-c3ccccc3)cc2-c2ccnc(-c3cccnc3)c2)c1` as the compound, how does the growth read?
**A.** 56.8% (inactive)

**Q.** For `Oc1ccc(N=Nc2ccc(N=Nc3ccccc3)cc2)cc1`, which growth is on record?
**A.** 7.35% (active)

**Q.** For `CN1CCN(c2nc(NCCCNc3ccnc4cc(Cl)ccc34)c3ccccc3n2)CC1`, which growth is on record?
**A.** 15% (inactive)

**Q.** `Cn1cc(-c2csc(-c3cn(CCN)c4ccc(F)cc34)n2)c2cccnc21` was tested. Which growth did it give?
**A.** 47.1% (inactive)

**Q.** `O=C1C=Cc2ccccc2/C1=C/c1[nH]c(=O)[nH]c1O` was tested. Which growth did it give?
**A.** 43.3% (inactive)

**Q.** Which growth does the source give for `CC1NC(=S)NC(=O)/C1=C/c1cc(=O)oc2c1ccc1ccccc12` (centres undefined) here?
**A.** 102% (inactive)

**Q.** How did the growth turn out when `Cc1cc(C(=O)Nc2ccc3cc(CN4CCOCC4)ccc3n2)c(C)n1-c1ccccc1` was run?
**A.** 14.5% (inactive)

**Q.** `CC(=O)Oc1ccc(C(OC(C)=O)OC(C)=O)cc1` was tested. Which growth did it give?
**A.** 90.3% (inactive)

**Q.** How did the growth turn out when `CC(O)CCNC(c1ccccc1)C(O)c1ccccc1` (centres undefined) was run?
**A.** 102% (inactive)

**Q.** `O[C@@H](c1cc(C(F)(F)F)nc2c(C(F)(F)F)cccc12)[C@H]1CCCCN1` was tested. Which growth did it give?
**A.** 59.4% (inactive)
